# Only some compounds are listed: those with a hit (about 5.7% of all), similar ones and a draw of the others.
# DAX1 inh-1: DAX1 (NR0B1) inhibitors on StAR promoter, primary screen, cell-based, luminescence, SF-1 (NR5A1), full-length DAX-1 | HEK293T StAR-luciferase reporter, SF-1/DAX-1 repression relief | inhibition, % at 6.8 µM | actives 1.1% (n = 370,000) | AID 652010, 2013;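 active = inhibition above the mean over all tested compounds plus 3 SD, cut at about 3.6% in these data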;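 also: 0% = DAX-1 cells with DMSO and 100% = cells lacking DAX-1 with DMSO; higher inhibition means more luminescence from relief of DAX-1 repression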
# hgDAF-12 ag: H. glycines DAF-12 receptor agonists, primary screen, cell-based, luminescence, HEK293, GAL4 fusion, UAS-luciferase; Nuclear hormone receptor DAF-12 (Heterodera glycines), GAL4 fusion; HEK293 GAL4-hgDAF12 UAS-luciferase reporter, agonist luminescence; normalized to butyrate control; activation, % at 6.8 µM; actives 1.8% (n = 370,000);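 active = activation above a cutoff set at the mean of all screened compounds plus 3 SD, cut at about 10% in these data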;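 also: 0% = DMSO wells and 100% = sodium butyrate wells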
# ssDAF12 agonist: S. stercoralis DAF-12 nuclear receptor activators, primary screen, cell-based, luminescence, HEK293, GRIP1 co-expression, lit1-tk-luc; actives 1% (n = 370,000); activation, % at 6.8 µM; Nuclear hormone receptor DAF-12 (Strongyloides stercoralis); HEK293 ssDAF-12/GRIP1 lit1-tk-luc reporter; % of 3 µM dafachronic acid response;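 active = activation above the mean over all tested compounds plus 3 SD, cut at about 0.9% in these data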;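 also: 0% = DMSO-only wells and 100% = 3 µM delta7-dafachronic acid wells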
# DAX1 inh-2: DAX1 (NR0B1) inhibitors, primary screen, cell-based, HEK293, Gal4-DAX1, luciferase luminescence; HEK293 Gal4-DAX1 luciferase reporter; Nuclear receptor subfamily 0 group B member 1 (Homo sapiens), P51843; AID 504766, 2011; actives 0.99% (n = 340,000); inhibition, % at 6.75 µM;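 active = inhibition above the mean over all tested compounds plus 3 SD, cut at about 4.2% in these data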;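 also: 0% = DAX1-transfected cells with DMSO and 100% = empty-vector control cells with DMSO; inhibition shows as a rise in luminescence from relieved DAX1 repression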
# AHR act: AHR activators, primary screen, cell-based, luminescence, luciferase reporter, human | AID 2796, 2010 | actives 2.5% (n = 320,000) | AHR-responsive luciferase reporter cells | activation, % at 5 µM; in the data active = activation above about 47%;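 also: 0% = vehicle wells and 100% = reference agonist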
# Target sequence (P35869 whole entry, looked up): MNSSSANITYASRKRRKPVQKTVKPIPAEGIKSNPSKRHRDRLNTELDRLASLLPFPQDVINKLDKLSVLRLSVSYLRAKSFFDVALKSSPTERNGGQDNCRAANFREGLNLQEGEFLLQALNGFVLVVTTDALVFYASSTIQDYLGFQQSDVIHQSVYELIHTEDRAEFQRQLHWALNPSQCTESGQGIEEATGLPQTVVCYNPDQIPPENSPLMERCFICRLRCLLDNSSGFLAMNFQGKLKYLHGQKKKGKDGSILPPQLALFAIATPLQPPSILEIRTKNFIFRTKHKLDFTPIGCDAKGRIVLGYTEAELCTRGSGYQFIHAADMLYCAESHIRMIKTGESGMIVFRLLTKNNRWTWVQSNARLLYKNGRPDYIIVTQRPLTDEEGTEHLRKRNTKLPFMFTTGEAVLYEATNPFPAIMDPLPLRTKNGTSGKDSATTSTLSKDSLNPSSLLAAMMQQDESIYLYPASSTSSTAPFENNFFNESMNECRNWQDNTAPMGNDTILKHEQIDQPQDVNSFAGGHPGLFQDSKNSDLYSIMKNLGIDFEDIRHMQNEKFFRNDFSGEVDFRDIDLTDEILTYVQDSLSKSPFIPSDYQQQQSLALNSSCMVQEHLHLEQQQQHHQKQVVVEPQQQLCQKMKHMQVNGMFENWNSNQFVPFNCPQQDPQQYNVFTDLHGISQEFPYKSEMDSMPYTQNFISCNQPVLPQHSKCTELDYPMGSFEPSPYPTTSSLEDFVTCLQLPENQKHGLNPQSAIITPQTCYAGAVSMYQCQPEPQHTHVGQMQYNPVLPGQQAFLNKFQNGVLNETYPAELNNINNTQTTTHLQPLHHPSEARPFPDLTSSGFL
# hcDAF12 agonist: H. contortus DAF-12 nuclear receptor activators, primary screen, cell-based, luminescence, HEK293, lit1-tk-luc reporter. HEK293 hcDAF-12 lit1-tk-luc reporter; 0% DMSO, 100% Δ7-dafachronic acid. activation, % at 6.8 µM. actives 1.4% (n = 370,000). AID 652067, 2013;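 active = activation above the mean of all tested compounds plus 3 SD, cut at about 5.5% in these data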;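 also: 100% = response to 3 µM Δ7-dafachronic acid high control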
# Numbers without * were called inactive; nt = no result given.
SMILES,DAX1 inh-1,hgDAF-12 ag,ssDAF12 agonist,DAX1 inh-2,AHR act,hcDAF12 agonist
Cc1ccccc1N=Nc1c(C)[nH]n(C(N)=S)c1=O,0,3,-2,-2,30,0
CCOc1ccc2nc(N/C(N)=N/S(C)(=O)=O)nc(C)c2c1,1,0,-1,1,6,-1
COc1ccc(OC)c(N(CC(=O)Nc2ccc(NC(C)=O)cc2)S(C)(=O)=O)c1,0,0,-1,0,0,-1
Cc1ccccc1C(=O)Nc1ccnn1C1CCN(Cc2c(C)n(C)c3ccccc23)CC1,0,0,-1,1,nt,6.1*
COc1cc(OC)c(OC)cc1/C=C1\Oc2cc(OCC(=O)N3Cc4ccccc4C[C@H]3C(=O)O)ccc2C1=O,nt,nt,nt,4.5*,0,nt
O=C(CC1C(=O)NCCN1Cc1ccccc1C(F)(F)F)NCCN1CCOCC1 (configuration not stated),0,-1,-1,1,3,2
CC(Cc1ccccc1)Nc1ncnc2c1ncn2C1OC(CO)C(O)C1O (configuration not stated),1,-4,-1,0,-3,-3
COc1ccc(Cc2c(-c3ccc(C)cc3)nc3c(C)cc(Br)cn23)c(C)c1,0,3,1.1*,nt,nt,3
Cc1cccc(NC(=O)C2COc3ccccc3O2)n1 (configuration not stated),0,1,-1,0,-1,-2
O=C(Nc1cccc(F)c1)C1CCCN(C(=O)c2ccc(Cl)cc2)C1 (configuration not stated),0,-2,-1,-1,51*,-3
CC(=O)c1ccc(NC(=O)Nc2cccc(Cl)c2)cc1,3,13*,1,2,-3,3
CC(=O)Nc1ccc(C(=O)OCc2ccccc2Cl)cc1,1,3,-2,2,-1,1
CCC(C)N1C(=O)S/C(=C/c2ccc(N3CCOCC3)cc2C)C1=O (configuration not stated),-1,4,-2,2,-4,-2
COc1cc(-c2n[nH]c(=S)n2C(C)c2ccccc2)cc(OC)c1OC (configuration not stated),0,-1,-1,1,1,1
N#Cc1ccccc1NC(=S)NC(=O)C1CCC1,0,-1,-1,4.3*,nt,-1
O=c1cc(-c2ccccc2)nc(/C=C/c2ccccc2)[nH]1,0,3,-1,5.6*,36,0
COc1ccc(C2=Nc3ccccc3C2(O)CCN2C(=O)c3ccccc3C2=O)cc1 (configuration not stated),0,10*,-1,1,nt,0
COc1ccc(-c2nc(CN3CCN(Cc4cccc(Cl)c4)CC3)c(C)o2)cc1,-1,1,-1,5.8*,8,-1
COc1ccc(Cl)cc1Nc1nc(C)cc(C)c1C(N)=O,0,1,-1,0,59*,-1
COc1cc(CCC(=O)NNC(=O)c2ccc(Cl)cc2)cc(OC)c1OC,0,2,0,1,0,-1
O=C(C(NS(=O)(=O)c1cccs1)c1ccccc1)N1CCN(c2ccccc2)CC1 (configuration not stated),0,-1,-1,0,0,0
COC(=O)N/N=C/c1c[nH]c2ccccc12,0,5,1,0,7,6
COc1ccc2nc(Nc3ccc4c(c3)OCO4)sc2c1,2,9,-1,1,6,1
Cc1ccc(NC(=O)CCN2C(=O)c3cccc4cccc(c34)C2=O)cc1,0,-1,-1,3,47,4
CCOC(=O)c1sc(=NC(=O)c2cccc(Br)c2)n(C)c1C,0,5,-1,1,6,1
SMILES,DAX1 inh-1,hgDAF-12 ag,ssDAF12 agonist,DAX1 inh-2,AHR act,hcDAF12 agonist
O=C(COc1ccccc1F)N/N=C1\CCCc2ccccc21,2,10,0,1,15,5.8*
O=C(/C=C/c1ccc([N+](=O)[O-])cc1)OCc1cnc(-c2ccccc2)o1,0,2,-1,6.1*,0,0
O=C1c2ccccc2NC(c2ccco2)N1/N=C/c1ccco1 (configuration not stated),1,9,1,1,6,3
O=C(CSc1nc2ccc(Cl)cc2[nH]1)Nc1ccc2[nH]c(=O)[nH]c2c1,1,0,1.0*,0,26,3
CCOC(=O)c1c(CN2CCOCC2)n(-c2ccccc2)c2cc(Br)c(O)c(CN(C)C)c12,0,-5,-1,0,1,-1
COc1ccc(NC(=O)CN(C)C(=O)c2ccc(-c3cccc(C(F)(F)F)c3)o2)cc1,0,-1,-1,0,1,-1
Cc1ccc2c(c1C)NC(=O)C21N2CCCC2C(C(=O)c2ccc3ccccc3c2)C12C(=O)Nc1ccccc12 (configuration not stated),-1,2,1.1*,2,nt,3
COc1ccc(Cl)cc1NC(=O)NCc1ccc2c(c1)OCO2,0,1,0,0,76*,0
Nc1ccc2nc(-c3ccccn3)[nH]c2c1,2,6,-1,0,39,1
Cc1cc(Nc2ccc(C)c(Br)c2)n2nc(C)nc2n1,0,0,-3,4.4*,61*,-1
CCOC(=O)C(C)CC(C)C(=O)N1CCOCCN(C(=O)C(C)CC(C)C(=O)OCC)CCOCC1 (configuration not stated),0,0,-1,0,-3,0
COc1ccc(OC)c2sc(N(CCN(C)C)C(=O)/C=C/c3cccs3)nc12,0,-1,-1,-1,29,-4
Cn1c(=NCC(O)COc2ccccc2)sc2ccccc21 (configuration not stated),0,-1,-1,0,-13,-1
C/C(=N\Nc1ccc(Cl)c(C(=O)O)c1)c1cccs1,3,5,0,3,8,1
O=C1CCN(N=Nc2cccc(Cl)c2)N1,nt,nt,nt,nt,11,nt
COc1ccc(Nc2cc(C)nc3nc(C)nn23)cc1Cl,-1,-2,-1,4.6*,13,-1
COc1ccc2c(c1)[nH]c1c(=O)n(Cc3ccccn3)cnc12,0,0,-1,3,12,2
Cc1ccccc1OCC(=O)Nc1ccc2c(c1)OCCO2,3,13*,-1,8.2*,4,1
CNc1nc(Nc2ccc([N+](=O)[O-])cc2)nc(OCC(F)(F)F)n1,0,-1,-1,2,62*,-2
CC(=O)Nc1ccc(NC(=O)c2nc(S(=O)(=O)Cc3cccc(C)c3)ncc2Cl)cc1,4.0*,-5,-1,0,0,-3
O=C(NCCCn1ccnc1)Nc1ccc(Cl)c(Cl)c1,1,0,-1,0,30,5.8*
CN(CCOc1ccc(Cl)cc1)C(=O)c1ccccc1SCC(=O)N1CCCC1,-2,-2,-1,-1,-1,-4
